Menin MLL FP FL – qHTS Assay for Inhibitors Targeting the Menin-MLL Interaction in MLL Related Leukemias: Competition With Fluorescein Labeled MLL-derived Peptide | Fluorescence polarization, fluorescein-MLL peptide displacement from menin | FP activity change, % at 61.4 µM | 290,000 tested, under 10 active | AID 1766, 2009; active = well fitted curve in the direction sought with a large enough effect in the polarisation, not every such curve was filed as active; inconclusive = small, poorly fitted or top-dose-only effect, or effect the other way, or a change in a side signal; inactive = no such curve, though single readings can be large or run the other way; the % refers to the polarisation; also: % of control where 0% means no effect
MLL CXXC-DNA inh – qHTS Fluorescence Polarization Assay for Inhibitors of MLL CXXC domain - DNA interaction; Histone-lysine N-methyltransferase 2A (Homo sapiens), Q03164; Potency, µM (top dose mostly 115 µM), for the others: at the highest dose activity change, negative = inhibition, usual class: inhibitors; MLL-CXXC / FITC-HOXA9 DNA fluorescence polarization; 290,000 compounds, 0.037% hits; active = well fitted inhibition curve with a large enough effect in the polarisation, with a control signal flat, not every such curve was filed as active; inconclusive = small, poorly fitted or top-dose-only effect, or effect the other way, or a change in a side signal; inactive = no such curve, though single readings can be large or run the other way; the % refers to the polarisation; also: potency is read from the fitted curve at half-maximal effect
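Steps: dispense CXXC domain solution (7 uM) → pin compounds or unlabeled HOX-A9 DNA control → 5 min ambient → add FLSN-HOX-A9 solution (50 nM) → spin → 30 min ambient → fluorescence polarization. Tris pH 7.5/NaCl/DTT/BSA buffer.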
ClpP mod – qHTS Assay for Activators of ClpP; AID 651965, 2013; 340,000 compounds, 1.9% hits; ATP-dependent Clp protease proteolytic subunit (Bacillus subtilis (strain 168)), P80244; Potency, µM (doses to about 57.5 µM), inactives show at the highest dose activity change, negative = active; purified B. subtilis ClpP, FRET peptide cleavage, 20 min; active = well fitted falling curve with a large enough effect; inconclusive = small, poorly fitted or top-dose-only effect; inactive = no such curve, though single readings can be large or run the other way; also: potency is read from the fitted curve at half-maximal effect; the source files actives as falling curves though it sought activators and does not explain the sign; nearly all actives have a fitted effect of over 65% in size
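FRET quenching reversal measured ClpP activation: 10 microg/mL B. subtilis ClpP at pH 8 with the FRET-FV decapeptide, read at 430 nm after 320 nm excitation. The 20-min minus 0-min signal was scaled between DMSO/no-enzyme wells and ADEP (5.8 microM final).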
PINK1 expr mod – A Quantitative High throughput Screen to Identify Chemical Modulators of PINK1 Expression; Potency, µM (series often up to 76.6 µM), without a hit: top-dose activation (PINK1 increase), actives largely listed as activators; PINK1 immunofluorescence, high-content cytometry, 24 h; AID 624263, 2012; 410,000 compounds, 0.2% hits; active = well fitted activation curve with a large enough effect; inconclusive = small, poorly fitted or top-dose-only effect; cell line not stated here; also: potency is read from the fitted curve at half-maximal effect; % of control where 0% means no effect; nearly all actives have a fitted effect of over 65% in size
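Fluorescence from anti-PINK1 antibody, together with nuclear and cell stains, was scanned on a laser-scanning cytometer. Before staining, stable-line cells were incubated 24 hours with compounds at 5 concentrations; primary antibody 12 h at 10 degrees C.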
Menin-MLL TR inh – qHTS Assay for Inhibitors Targeting the Menin-MLL Interaction in MLL Related Leukemias: Competition With Texas Red Labeled MLL-derived Mutant Peptide | O00255 | Menin + Texas Red MLL mutant peptide, fluorescence polarization | Potency, µM (highest dose often 61.6 µM), for the others: at the top dose FP activity change, negative = inhibition, usual class: inhibitors | 270,000 compounds, 0.23% hits | AID 1768, 2009; active = well fitted inhibition curve with a large enough effect in the polarisation, with a control signal flat, not every such curve was filed as active; inconclusive = small, poorly fitted or top-dose-only effect, or effect the other way, or a change in a side signal; inactive = no such curve, though single readings can be large or run the other way; the % refers to the polarisation; also: potency is read from the fitted curve at half-maximal effect; % of control where 0% means no effect
Epigenetic derep – Quantitative High-Throughput Screen for Regulators of Epigenetic Control. murine LDR cells, GFP reporter derepression, 30 h. Potency, µM (titrated, usually from 53.9 µM), without a hit: at the top dose GFP activation, hits mostly activators. 280,000 compounds, 0.2% hits. AID 1865, 2009; also: potency is read from the fitted curve at half-maximal effect; % of control where 0% means no effect; nearly all actives have a fitted effect of over 60% in size
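Murine LDR cells carrying a silenced, genomically integrated CMV-driven GFP reporter were exposed to compound for 30 hours at 37 C. After PBS washes, GFP-positive cells (20–120 um objects) were counted by laser-scanning microplate cytometry.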
MLL CXXC Fl – qHTS Fluorescence Polarization (FP) Assay for Inhibitors of MLL CXXC domain - DNA interaction: Fluorescein FP. shares compounds with MLL CXXC-DNA inh. MLL CXXC-DNA binding, fluorescein FP. Potency, µM (series often up to 345 µM), without a hit: at the highest dose activity change, negative = inhibition, actives largely listed as inhibitors. 200 compounds, 70% hits; also: potency is read from the fitted curve at half-maximal effect; nearly all actives have a fitted effect of over 80% in size
MLL CXXC FP-TR – qHTS Fluorescence Polarization (FP) Assay for Inhibitors of MLL CXXC domain - DNA interaction: Texas Red FP. shares compounds with MLL CXXC-DNA inh. MLL CXXC-DNA binding, Texas Red fluorescence polarization. Potency, µM (top dose mostly 345 µM), inactives show top-dose activity change, negative = inhibition, most hits filed as inhibitors. 200 compounds, 40% hits; also: potency is read from the fitted curve at half-maximal effect; % is scaled to controls: 0 for no effect and ±100 for the full control effect; nearly all actives have a fitted effect of over 75% in size
MLL CXXC TRF – qHTS Fluorescence Polarization (FP) Assay for Inhibitors of MLL CXXC domain - DNA interaction: HTRF Assay; 210 compounds, 30% hits; MLL CXXC-DNA binding, HTRF, biochemical; Potency, µM (highest dose often 172 µM), for inactives: at the highest dose activity change, negative = inhibition, hits mostly inhibitors; shares compounds with MLL CXXC-DNA inh; also: % is scaled to controls: 0 for no effect and ±100 for the full control effect; nearly all actives have a fitted effect of over 80% in size
Active calls of the source: *; ? = inconclusive; . = no result given; [ ] = remark or other dose. In the library only some 1.9% were active in any assay of this set; here they are far more common. Unless noted, calls follow the shape of the dose curve; as a rule, active = well fitted curve in the direction sought with a large enough effect; inconclusive = small, poorly fitted or top-dose-only effect, or another doubt; inactive = no such curve, though single readings can be large; an effect the other way counts as inactive or inconclusive.

SMILES	Menin MLL FP FL	MLL CXXC-DNA inh	ClpP mod	PINK1 expr mod	Menin-MLL TR inh	Epigenetic derep	MLL CXXC Fl	MLL CXXC FP-TR	MLL CXXC TRF
CCn1c(CSc2n[nH]c(N)n2)nc2cc(C(=O)O)ccc21	-26	35µM*	.	1%	?	-3%	113µM*	113µM*	7%
O=C(CSC1=NS(=O)(=O)c2ccccc21)Nc1ccccc1	1	32µM*	-1%	5%	-1%	0%	-2%	113µM*	24µM*
COc1ccccc1-c1nnc(N)s1	7	-5%	.	2%	8%	-1%	.	.	.
C/C(=N\Nc1nc2ccccc2c(=O)n1O)c1ccco1	-1	?	.	-1%	17%	.	?	?	?
Cc1c(C(=O)N2CCCCC2)sc2ncnc(NCCc3ccccn3)c12	.	.	.	0%	.	.	.	.	.
COc1cccc(C(=O)N(Cc2cc3cc4c(cc3nc2N(C)C)OCO4)CC2CCCO2)c1 (stereo unspecified)	.	.	.	-1%	.	.	.	.	.
CCOC(=O)CNC(=O)c1ccc2[nH]c3ccccc3c2c1	-1	-8%	4%	1%	5%	-5%	.	.	.
Cc1c(C(=O)NC(C)(C)C)sc2ncnc(NCCN(C)C)c12	.	.	.	0%	.	.	.	.	.
COc1ccc2occ(C(=O)c3ccc(N)cc3)c2c1	4	?	0%	-3%	26%	.	37%	36%	-1%
O=C(OCC1OC(OC(=O)c2cc(O)c(O)c(OC(=O)c3cc(O)c(O)c(O)c3)c2)[C@@H](OC(=O)c2cc(O)c(O)c(OC(=O)c3cc(O)c(O)c(O)c3)c2)C(OC(=O)c2cc(O)c(O)c(OC(=O)c3cc(O)c(O)c(O)c3)c2)C1OC(=O)c1cc(O)c(O)c(OC(=O)c2cc(O)c(O)c(O)c2)c1)c1cc(O)c(O)c(OC(=O)c2cc(O)c(O)c(O)c2)c1 (stereo partly specified)	?	63µM*	.	.	?	1%	3.6µM*	4.5µM*	0.39µM*
CC(=O)Nc1ccc(C(=O)Nc2ccc(S(=O)(=O)Nc3nccc(C)n3)cc2)cc1	-2	-1%	0%	0%	4%	.	.	.	.
O=C(O)/C=C/c1cn(-c2ccccc2)nc1-c1cc2ccccc2oc1=O	-1	-11%	-6%	-1%	.	-2%	.	.	.
O=S(=O)(Nc1cc(F)ccc1F)c1ccc2[nH]c3c(c2c1)CCCCC3	.	.	-10%	7%	.	-1%	.	.	.
O=[N+]([O-])c1cccc(-c2cn3nc(-c4ccccc4)c(-c4ccccc4)nc3n2)c1	?	40µM*	-2%	3%	.	3%	179µM*	49%	9%
CCCCC1(C)OC(=O)C(=Cc2ccc(-c3ccc(Cl)c(C(=O)O)c3)o2)C(=O)O1 (stereo unspecified)	20	40µM*	.	3%	.	0%	22µM*	45µM*	49µM*
O=C(O)CN1C(=O)/C(=C\c2cccc(OCc3ccc(Cl)cc3Cl)c2)SC1=S	1	?	.	4%	54%	.	?	23%	-103%

Screens as filed in PubChem BioAssay.
